The record followed here is PubChem BioAssay (NCI).

Compounds without any hit were thinned out: in the full panel of roughly 83,000, 20% have a hit.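 How to read the values: 0–100, growth inhibition (40 = 60% inhibited); 0, no net growth; -100 to 0, cell death (-40 = 40% of starting cells died; -100 = all dead).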 Active and inactive are the calls of the source. How the source made its calls: active means growth percent below 10; inactive means the rest.

Among the test systems are DU-145 prostate; K-562 leukemia; MALME-3M melanoma; MDA-MB-231 breast; RXF 393 renal; SF-268 CNS; SF-295 CNS; SF-539 CNS; UACC-257 melanoma; M14 melanoma; SNB-75 CNS; SNB-19 CNS; U251 CNS; PC-3 prostate; SK-MEL-5 melanoma; UACC-62 melanoma; LOX IMVI melanoma; SK-MEL-28 melanoma; HT29 colon.
Test in all cases: NCI-60 one-dose screen, 48 h (100 = growth as untreated, 0 = no growth, -100 = all killed)
What all share (settings): 10 µM unless noted

On to `O=C(CCCCCCNC(=O)C(O)(O)C(F)(F)F)Nc1ccc(Br)cc1`, for which the growth in the assay with DU-145 prostate is 0.633% (active); in the assay on K-562 leukemia it was 15.2% (inactive); in the assay on MALME-3M melanoma it was 10.1% (inactive); in the assay on MDA-MB-231 breast it was 28.4% (inactive); with RXF 393 renal it was -38.1% (active); in the assay on SF-268 CNS it was 8.01% (active). Further, the growth in the assay on SF-295 CNS is -25.3% (active); with SF-539 CNS, 18.5% (inactive); with UACC-257 melanoma it was 15.5% (inactive); in the assay on M14 melanoma, 25.1% (inactive); with SNB-75 CNS, 33.9% (inactive); in the assay with SNB-19 CNS, 14.7% (inactive). Besides, the growth in the assay on U251 CNS is -21.3% (active); in the assay with PC-3 prostate, 31.6% (inactive); in the assay with SK-MEL-5 melanoma, -68.3% (active); in the assay on UACC-62 melanoma, -50% (active); with LOX IMVI melanoma, -75.2% (active); in the assay on SK-MEL-28 melanoma, 9.41% (active).
Take `COCCOc1ccc2ncc(C#Cc3cncc(C(=O)Nc4ccc(CN5CCN(C)CC5)c(C(F)(F)F)c4)c3)n2n1`: the growth was 7.72% (active) in the assay with DU-145 prostate; -18% (active) with K-562 leukemia; -72.3% (active) with MALME-3M melanoma; -28.5% (active) in the assay on MDA-MB-231 breast; -91.2% (active) in the assay on RXF 393 renal; -19.6% (active) in the assay on SF-268 CNS. The growth with SF-295 CNS was 31% (inactive); with SF-539 CNS, 8.57% (active); in the assay on UACC-257 melanoma it was 28.1% (inactive); in the assay on M14 melanoma it was -90.5% (active); with HT29 colon, 15.6% (inactive); in the assay with SNB-75 CNS, 4.29% (active). Moreover, the growth in the assay with SNB-19 CNS is 18.1% (inactive); with U251 CNS, 37.9% (inactive); with PC-3 prostate it was 35% (inactive); in the assay on SK-MEL-5 melanoma, 67.4% (inactive); in the assay with UACC-62 melanoma, 31.5% (inactive); in the assay on LOX IMVI melanoma it was -88.9% (active). The growth with SK-MEL-28 melanoma was -49.4% (active).
As for `CCCCCC[n+]1ccc(SCC(=O)n2ccc3ccccc32)c2ccccc21`, the growth in the assay on DU-145 prostate was 94.1% (inactive); in the assay with K-562 leukemia, 51.7% (inactive); in the assay on MALME-3M melanoma it was 91.4% (inactive); in the assay with MDA-MB-231 breast, 89.5% (inactive); in the assay with RXF 393 renal, 113% (inactive); with SF-268 CNS, 101% (inactive). Moreover, the growth in the assay on SF-295 CNS is 82.2% (inactive); in the assay with SF-539 CNS it was 96.3% (inactive); with UACC-257 melanoma, 100% (inactive); in the assay with M14 melanoma it was 89% (inactive); with HT29 colon it was 84% (inactive); in the assay on SNB-75 CNS, 100% (inactive). Moreover, the growth in the assay with SNB-19 CNS was 86.8% (inactive); in the assay on U251 CNS, 94.4% (inactive); in the assay with PC-3 prostate, 83.7% (inactive); with SK-MEL-5 melanoma, 88.7% (inactive); with UACC-62 melanoma, 73.3% (inactive); in the assay on LOX IMVI melanoma, 91.5% (inactive). Besides, the growth in the assay with SK-MEL-28 melanoma is 106% (inactive).
Take `Cc1ccc2c(n1)C(=O)C(Cl)=C(Nc1ccc(C#N)cc1)C2=O`: the growth with DU-145 prostate was 112% (inactive); with K-562 leukemia it was 5.72% (active); with MALME-3M melanoma, 27% (inactive); in the assay with MDA-MB-231 breast, 92.3% (inactive); with RXF 393 renal, 92.1% (inactive); in the assay on SF-268 CNS, 97% (inactive). Further, the growth with SF-295 CNS was 118% (inactive); in the assay with SF-539 CNS, 100% (inactive); with UACC-257 melanoma, 74.8% (inactive); in the assay with M14 melanoma it was 86.2% (inactive); in the assay on HT29 colon, 106% (inactive); in the assay with SNB-75 CNS, 110% (inactive). Moreover, the growth in the assay with SNB-19 CNS was 96.4% (inactive); with U251 CNS, 96.6% (inactive); in the assay with PC-3 prostate, 89.6% (inactive); with SK-MEL-5 melanoma it was 98.9% (inactive); with UACC-62 melanoma, 95.7% (inactive); in the assay with SK-MEL-28 melanoma, 99.8% (inactive).
Consider `CC[C@]12C=CCN3CC[C@@]4(c5ccc(OC)cc5N(C)[C@H]4[C@@](O)(C(=O)OC)[C@@H]1OC(=O)CCN1CCc4ccccc4C1)[C@@H]32`, for which the growth in the assay with DU-145 prostate was 106% (inactive); in the assay on K-562 leukemia, 75.4% (inactive); in the assay on MALME-3M melanoma, 89.2% (inactive); in the assay with MDA-MB-231 breast, 84.9% (inactive); in the assay with RXF 393 renal, -95.9% (active); in the assay with SF-268 CNS it was 85.2% (inactive). Also, the growth was 104% (inactive) with SF-295 CNS; 95.9% (inactive) in the assay with SF-539 CNS; 100% (inactive) in the assay on UACC-257 melanoma; 98.2% (inactive) in the assay with M14 melanoma; 99% (inactive) in the assay with HT29 colon; 66.9% (inactive) with SNB-75 CNS. In addition, the growth is 91.9% (inactive) with SNB-19 CNS; 87.5% (inactive) in the assay with U251 CNS; 70.1% (inactive) with PC-3 prostate; 98.2% (inactive) in the assay on SK-MEL-5 melanoma; 99% (inactive) with UACC-62 melanoma; 88.5% (inactive) in the assay on LOX IMVI melanoma. In the assay with SK-MEL-28 melanoma, the growth is 95% (inactive).
As for `CCN(CC)c1ccc(/C=N/NC(=O)c2ccc(NS(C)(=O)=O)cc2)cc1`, the growth in the assay on DU-145 prostate was 37.9% (inactive); with K-562 leukemia, 14.8% (inactive); with MALME-3M melanoma, 15.5% (inactive); with MDA-MB-231 breast it was 43.2% (inactive); in the assay with RXF 393 renal it was 12.3% (inactive); with SF-268 CNS, 32% (inactive). Moreover, the growth is 11.4% (inactive) in the assay with SF-295 CNS; 18.6% (inactive) with SF-539 CNS; -4.47% (active) in the assay on UACC-257 melanoma; 0.0523% (active) in the assay with M14 melanoma; 32.1% (inactive) in the assay on HT29 colon; 73.3% (inactive) with SNB-75 CNS. For the same molecule, the growth with SNB-19 CNS was 39.2% (inactive); in the assay with U251 CNS it was 31.1% (inactive); in the assay on PC-3 prostate it was 37.2% (inactive); in the assay with SK-MEL-5 melanoma, 4.46% (active); in the assay with UACC-62 melanoma, 12.3% (inactive); with LOX IMVI melanoma it was 9.94% (active). The growth in the assay on SK-MEL-28 melanoma was 23.8% (inactive).
With `COc1ccc(-c2c3c(cn2Cc2cccc(OC)c2)-c2oncc2CCC3)cc1`, the growth in the assay with DU-145 prostate is 101% (inactive); in the assay on K-562 leukemia, 85.6% (inactive); with MALME-3M melanoma it was 95.6% (inactive); in the assay with MDA-MB-231 breast it was 101% (inactive); in the assay with RXF 393 renal, 111% (inactive); in the assay on SF-268 CNS, 99.5% (inactive). Besides, the growth in the assay with SF-295 CNS is 97% (inactive); with SF-539 CNS, 97.8% (inactive); in the assay with UACC-257 melanoma, 96.6% (inactive); with M14 melanoma, 91.6% (inactive); in the assay on HT29 colon it was 109% (inactive); with SNB-75 CNS it was 103% (inactive). Moreover, the growth in the assay on SNB-19 CNS was 93.4% (inactive); with U251 CNS it was 93.2% (inactive); with PC-3 prostate, 85.4% (inactive); with SK-MEL-5 melanoma, 100% (inactive); with UACC-62 melanoma, 79.3% (inactive); with LOX IMVI melanoma, 95.2% (inactive).
Regarding `CC[C@]12CC(C(=O)OC)=C3Nc4ccccc4[C@@]34CCN(C14)[C@@H]1c3cc4c(cc3O[C@@H]1[C@H]2O)NC1=C(C(=O)OC)C[C@@]2(CC)C3N(CC[C@@]143)C[C@H]1O[C@H]12` (some centres undefined), the growth in the assay with DU-145 prostate was 41.9% (inactive); with K-562 leukemia it was 6.04% (active); in the assay with MALME-3M melanoma, 5.67% (active); in the assay on MDA-MB-231 breast, 22.2% (inactive); with RXF 393 renal, -17.9% (active); in the assay with SF-268 CNS it was 29.4% (inactive). The growth with SF-295 CNS is 9.12% (active); in the assay on SF-539 CNS, 15.5% (inactive); in the assay on UACC-257 melanoma, 24.8% (inactive); in the assay on M14 melanoma it was 17.6% (inactive); in the assay on HT29 colon it was 12.2% (inactive); in the assay on SNB-75 CNS, -4.96% (active). The growth with SNB-19 CNS was 14.2% (inactive); in the assay on U251 CNS it was 19.2% (inactive); in the assay with PC-3 prostate, 10.1% (inactive); in the assay on SK-MEL-5 melanoma it was -75.7% (active); with UACC-62 melanoma, 8.9% (active); with LOX IMVI melanoma it was -64.6% (active). Further, the growth in the assay on SK-MEL-28 melanoma is 20.7% (inactive).
